Results published in PubChem BioAssay (NCATS).
Values joined by “and” are separate entries in the source; they are usually repeats but may differ in a detail not shown here. Equal entries are not always repeated. Records with an inconclusive call do not appear. Some structures have more than one record in an assay (separate samples or runs), and their calls can disagree. Active and inactive are the calls of the source. Unless noted, the call rests on the fitted dose curve; in most records, active means well fitted curve in the direction sought with a large enough effect; inconclusive means small, poorly fitted or top-dose-only effect, or another doubt; inactive means no such curve, though single readings can be large; an effect the other way counts as inactive or inconclusive.

Legend:
[1] = molecular target: alpha-glucosidase (Oryza sativa, rice) (UniProt Q653V4); assay: Counterscreen for Glucocerebrosidase Inhibitors: qHTS Assay for Rice alpha-Glucosidase at pH 5.0 (AID 997);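 further: 0% = full activity with enzyme and -100% = basal without enzyme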
Summary of the method: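 Rice alpha-glucosidase (4 nM final) with 400 uM 4-methylumbelliferyl-alpha-D-glucopyranoside in citrate buffer pH 5.0, 20 min at room temperature, stopped at pH 10; fluorescence 365/440 nm, compounds 0.7 nM–77 uM, AC50 from Hill fits.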

[2] = molecular target: Alpha-galactosidase (Coffea arabica) (UniProt Q42656); assay: Counterscreen for Glucocerebrosidase Inhibitors: qHTS Assay for Coffee Bean alpha-Galactosidase at pH 5.9 (AID 998);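 further: plate controls were uninhibited enzyme for no effect and no-enzyme basal signal for full effect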
Sequence of Alpha-galactosidase (Coffea arabica) (Q42656 whole entry, looked up): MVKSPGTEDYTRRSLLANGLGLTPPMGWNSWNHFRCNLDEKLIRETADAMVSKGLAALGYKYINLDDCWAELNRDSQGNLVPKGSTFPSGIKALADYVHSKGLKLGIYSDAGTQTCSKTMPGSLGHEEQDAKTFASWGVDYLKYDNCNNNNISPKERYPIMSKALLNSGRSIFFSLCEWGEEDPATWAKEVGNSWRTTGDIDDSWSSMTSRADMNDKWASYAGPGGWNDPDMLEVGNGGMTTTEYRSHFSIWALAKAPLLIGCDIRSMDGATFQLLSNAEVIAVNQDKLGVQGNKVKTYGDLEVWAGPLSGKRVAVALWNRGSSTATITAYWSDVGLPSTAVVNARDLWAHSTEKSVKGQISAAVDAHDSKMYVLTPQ
Summary of the method: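 Green coffee bean enzyme (2 nM final) was incubated with compounds (0.7 nM–77 uM) and 4-methylumbelliferyl alpha-D-galactopyranoside (80 uM) in citrate buffer pH 5.9, 20 min at room temperature. High-pH stop; fluorescence 365/440 nm; AC50 from Hill fits.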

[3] = qHTS Assay for Lipid Storage Modulators (AID 1519; calls by dose curve; further: potency means the concentration at half of the fitted maximal effect); details: Drosophila S3 cells, BODIPY lipid droplet/cell ratio, laser cytometry, cells loaded with oleic acid
Summary of the method: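 Cells seeded at 5,000 per well were treated with compounds over a concentration series and loaded with oleic acid (400 uM, as added). Lipid droplet fluorescence (488 nm excitation, 500-530 nm channel) was read by laser-scanning cytometry and normalized to 20 uM Triacsin C.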

[4] = molecular target: DNA repair nuclease/redox regulator APEX1 (Homo sapiens) (UniProt P27695); assay: qHTS Validation Assay for Inhibitors of the Human Apurinic/apyrimidinic Endonuclease 1 (APE1) (AID 1705;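 further: TAMRA fluorescence gain over two minutes as APE1 cuts a quenched THF abasic duplex; on the % scale 0 is the no-effect control and ±100 the full control effect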)
Sequence of DNA repair nuclease/redox regulator APEX1 (Homo sapiens) (P27695 whole entry, looked up): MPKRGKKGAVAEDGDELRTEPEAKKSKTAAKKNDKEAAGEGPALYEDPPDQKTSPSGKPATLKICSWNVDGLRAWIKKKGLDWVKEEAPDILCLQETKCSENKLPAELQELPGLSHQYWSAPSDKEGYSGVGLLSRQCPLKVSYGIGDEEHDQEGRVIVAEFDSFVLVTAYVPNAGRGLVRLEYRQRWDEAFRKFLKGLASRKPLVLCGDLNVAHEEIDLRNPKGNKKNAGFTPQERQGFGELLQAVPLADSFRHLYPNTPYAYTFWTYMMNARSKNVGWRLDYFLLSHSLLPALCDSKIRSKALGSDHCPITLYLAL
Summary of the method: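 qHTS, 1536-well. APE1 + cpd 15 min RT → 50 nM TAMRA/BHQ-2 THF-abasic dsDNA substrate → kinetic fluorescence, 3 reads/60 s; delta(read3−read1) = reaction progress. No-enzyme buffer = negative control.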

[5] = Counterscreen for APE1 Inhibitors: Fluorescent Dye Displacement Validation Assay (AID 1707); further: potency means the concentration at half of the fitted maximal effect;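 on activity change, negative = inhibition: plate controls were ThO with dsDNA and no compound for no effect and ThO without dsDNA for full effect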
Summary of the method: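 Assay buffer: Tris-HCl pH7.5 with 50mM NaCl, 2 mM MgCl2, 0.01% Tween-20. Dye 250 nM, duplex 50 nM final. Readout: decrease in ThO endpoint fluorescence, 480 nm excitation, 540 nm emission.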

[6] = molecular target: Endonuclease 4 (Escherichia coli (strain K12)) (UniProt P0A6C1); assay: Counterscreen for APE1 Inhibitors: qHTS Validation Assay for Inhibitors of Endonuclease IV (AID 1708); further: on the % scale 0 is the no-effect control and ±100 the full control effect
Summary of the method: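 Concentration-response counterscreen run identically to the APE1 assay: 15 min room-temperature preincubation of 2 nM enzyme with compound, reaction started with 50 nM quenched abasic DNA, progress taken from kinetic fluorescence.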

[7] = qHTS for differential inhibitors of proliferation of Plasmodium falciparum line 7G8 (AID 1815);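 further: parasite growth measured after three days of incubation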; further: potency means the concentration at half of the fitted maximal effect;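 on activity change, negative = inhibition: plate controls were vehicle wells for no effect and reference inhibitor wells for full effect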
[8] = qHTS for differential inhibitors of proliferation of Plasmodium falciparum line GB4 (AID 1816); details: Potency: Plasmodium falciparum GB4 proliferation inhibition;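 further: parasite growth measured after 72 h incubation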; further: potency means the concentration at half of the fitted maximal effect;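 on activity change, negative = inhibition: 0% = vehicle DMSO and -100% = reference inhibitor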
[9] = qHTS for differential inhibitors of proliferation of Plasmodium falciparum line 3D7 (AID 1876); further: potency means the concentration at half of the fitted maximal effect
[10] = qHTS for differential inhibitors of proliferation of Plasmodium falciparum line D10 (AID 1877);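 further: parasites grown with compound for 72 h before DNA staining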; further: potency means the concentration at half of the fitted maximal effect;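 on activity change, negative = inhibition: plate controls were vehicle wells for no effect and reference inhibitor wells for full effect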
[11] = qHTS for differential inhibitors of proliferation of Plasmodium falciparum line Dd2 (AID 1882); details: Potency: Plasmodium falciparum Dd2 proliferation inhibition; further: nearly all actives have a fitted effect of over 65% in size; further: potency means the concentration at half of the fitted maximal effect;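 on activity change, negative = inhibition: plate controls were DMSO vehicle for no effect and 0.29 µM artemisinin for full effect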
Summary of the method: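 Dd2-infected erythrocytes (0.3% parasitemia, 2.5% hematocrit final) incubated with compound 72 h at 37 C, 5% CO2; lysed with saponin/Triton buffer containing SYBR Green I, incubated overnight in the dark, then read by fluorescence (485/535 nm). Normalized to 0.29 uM artemisinin and DMSO.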

[12] = qHTS for differential inhibitors of proliferation of Plasmodium falciparum line W2 (AID 1883); details: Potency: Plasmodium falciparum W2 proliferation inhibition;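 further: parasites grown with compound for 72 h before lysis and staining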; further: potency means the concentration at half of the fitted maximal effect;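 on activity change, negative = inhibition: 0% = vehicle wells and -100% = control inhibitor wells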
[13] = qHTS for differential inhibitors of proliferation of Plasmodium falciparum line HB3 (AID 1886); details: Potency: Plasmodium falciparum HB3 proliferation inhibition;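 further: parasites grown with compound for 72 h before SYBR Green readout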; further: potency means the concentration at half of the fitted maximal effect;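 on activity change, negative = inhibition: plate controls were vehicle for no effect and reference inhibitor for full effect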
[14] = molecular target: Ferritin light chain (Equus caballus) (UniProt P02791); assay: qHTS Validation Assay for Identification of Novel General Anesthetics (AID 2323); further: on the % scale 0 is the no-effect control and ±100 the full control effect
Sequence of Ferritin light chain (Equus caballus) (P02791 2-175 limits assumed): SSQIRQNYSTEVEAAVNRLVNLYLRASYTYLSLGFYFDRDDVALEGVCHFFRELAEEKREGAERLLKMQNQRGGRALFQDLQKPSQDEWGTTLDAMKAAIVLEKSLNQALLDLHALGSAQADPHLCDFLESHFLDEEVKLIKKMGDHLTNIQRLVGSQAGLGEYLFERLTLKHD
Summary of the method: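 Fluorescence at 535 nm (excitation 380 nm) reported loss of 1-AMA binding to horse-spleen apoferritin (10 uM) in PBS with 50% saturated 1-aminoanthracene, after 10 min room-temperature incubation with compound; values from Hill fits of normalized response.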

[15] = Cell Viability - LYMP1-002 - Assay at 24 hr (AID 993); further: on the % scale 0 is the no-effect control and ±100 the full control effect
Summary of the method: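 Human lymphoblastoid LYMP1-002 cells (2500/well) treated 24 h at 37 °C; viability as intracellular ATP by CellTiter-Glo luminescence. Tetraoctylammonium bromide as positive control; AC50 from Hill-equation fits of qHTS concentration-response.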

[16] = Cell Viability - LYMP1-002 - Assay at 40 hr (AID 994); further: potency means the concentration at half of the fitted maximal effect; nearly all actives have a fitted effect of over 60% in size
Summary of the method: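 LYMP1-002 human lymphoblastoid cells (2500/well, complete medium) were treated with compounds for 40 hr at 37 C. Intracellular ATP was measured by CellTiter-Glo luminescence, and AC50 values came from Hill-equation fits of concentration-response data; tetraoctylammonium bromide was the positive control.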

[17] = measured here: cell count channel max response
[18] = measured here: lipid channel max response

NCC1(CC(=O)O)CCCCC1
-6.8% and 4.42%: max response [3, 18]
-7.98% and 4.74%: max response [3, 17]
inactive: outcome [1] | outcome [2] | activity change, negative = inhibition ([3]; at 25.7 µM (top of the series)) -2.01% | activity change, negative = inhibition ([3]; at 57.5 µM (top of the series)) 1.35% | outcome [4] | Potency [5] | outcome [6] | Potency [7] | Potency [8] | Potency [9] | Potency [10] | Potency [11] | Potency [12] | Potency [13] | outcome [14]

NCC(CC(=O)O)c1ccc(Cl)cc1 (stereo unspecified)
inactive: outcome [1] | outcome [2] | outcome [4] | Potency [5] | outcome [6] | Potency [7] | Potency [8] | Potency [9] | Potency [10] | Potency [11] | Potency [12] | Potency [13] | outcome [14]

CC(C)C(=O)Nc1ccc([N+](=O)[O-])c(C(F)(F)F)c1
inactive: outcome [2] | activity change, negative = inhibition ([3]; at 25.7 µM (top of the series)) -0.701% | activity change, negative = inhibition ([3]; at 57.5 µM (top of the series)) 9.96%
-6.26% and 5.61%: max response [3, 17]
active: Potency [12] 12.6 µM | Potency [13] 14.1 µM
-1.94% and 19.5%: max response [3, 18]

Clc1ccc(COC(Cn2ccnc2)c2ccc(Cl)cc2Cl)cc1 (stereo unspecified)
inactive: Potency [15] | activity change, negative = inhibition ([3]; at 57.5 µM (top of the series)) -5.83%
-20.8%: max response [3, 18]
active: Potency [16] 50.1 µM
-16.9%: max response [3, 17]

c1ccc2c(c1)OCC(C1=NCCN1)O2 (stereo unspecified)
active: Potency [7] 8.91 µM | Potency [12] 12.6 µM
8.3%: max response [3, 17]
9.22%: max response [3, 18]
inactive: activity change, negative = inhibition ([3]; at 57.5 µM (top of the series)) 0.671% | outcome [4] | Potency [5] | outcome [6] | Potency [10] | outcome [14]

c1ccc(C2CC2)c(OCC2=NCCN2)c1
15.2%: max response [3, 17]
active: Potency [8] 12.6 µM | Potency [12] 8.91 µM
26.1%: max response [3, 18]
inactive: outcome [1] | outcome [2] | activity change, negative = inhibition ([3]; at 57.5 µM (top of the series)) 8.25% | outcome [4] | Potency [5] | outcome [6] | Potency [9] | Potency [10] | Potency [13] | outcome [14]

N#CC(C#N)=Cc1ccc(O)c(O)c1
inactive: outcome [1] | outcome [2] | outcome [4] | Potency [5] | outcome [6] | Potency [11] | outcome [14]
active: Potency [8] 14.1 µM | Potency [12] 12.6 µM

CC(C)=CC1C(C(=O)OCc2cccc(Oc3ccccc3)c2)C1(C)C (stereo unspecified)
10.5%: max response [3, 17]
23.2%: max response [3, 18]
inactive: activity change, negative = inhibition ([3]; at 57.5 µM (top of the series)) 8.71%

O=c1c(O)c(-c2ccc(O)c(O)c2)oc2cc(O)cc(O)c12
-77.5% and 18.5%: max response [3, 17]
inactive: outcome [2] | activity change, negative = inhibition ([3]; at 57.5 µM (top of the series)) 8.54%
active: Potency [3] 39.8 µM | Potency [5] 2.51 µM | Potency [7] 3.55 µM | Potency [8] 2.51 µM | Potency [9] 3.55 µM | Potency [10] 7.08 µM | Potency [11] 8.91 µM | Potency [12] 4.47 µM | Potency [13] 2.82 µM
-93.3% and 29.8%: max response [3, 18]
